IL-1B inflam inh: blocks inflammasome-driven IL-1 beta release; THP-1 LPS/ATP IL-1B secretion, AlphaLISA, 16 h; active compounds read low; activity change, % at 57.5 µM; 4.7% of 360,000 active; AID 743279; in the data active = activity change below about -50%; inconclusive = mostly about -30% to -49%
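THP-1 cells pretreated 1 hr with compounds (up to 57.5 uM final), then stimulated with LPS (250 ng/mL final) plus ATP (1.25 mM final); secreted IL-1B measured by AlphaLISA after 16 hr, decreased signal indicating inhibition.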
KB-3-1 tox: KB-3-1 parental cell cytotoxicity; KB-3-1 viability, CellTiter-Glo ATP luminescence, 72 h; Potency, µM (doses to about 46.1 µM), most hits filed as cytotoxic; 1.4% of 400,000 active; note: nearly all actives have a fitted effect of over 60% in size
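Using CellTiter-Glo luminescence, growth of non-resistant KB-3-1 adenocarcinoma cells is assessed 72 h after pin-tool compound addition at 37 °C. Normalized responses across the concentration series yield fitted curves.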
MCF10A rereplic: inducers of DNA re-replication in MCF 10A breast cells; MCF 10A DNA re-replication, Hoechst nuclear intensity, 48 h; Potency, µM (doses to about 46.1 µM), hits mostly activators; 2.9% of 350,000 active; note: nearly all actives have a fitted effect of over 50% in size
KB-V1 cytotox: KB-V1 MDR subline cytotoxicity; KB-V1 MDR cells viability, CellTiter-Glo, 72 h; Potency, µM (titrated, usually from 46.1 µM), usual class: cytotoxic; 3.4% of 400,000 active; note: nearly all actives have a fitted effect of over 60% in size
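Potencies derive from concentration-effect curves fitted to normalized luminescence (CellTiter-Glo) of KB-V1 cells treated for 72 h at 37 degrees C in phenol-red-free DMEM containing 10% FBS.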
SW480 rerep: inducers of DNA re-replication in SW480 colon cancer cells | SW480 DNA re-replication, Hoechst DNA content imaging, 48 h | Potency, µM (doses to about 46.1 µM), actives largely listed as activators | 1.8% of 340,000 active; note: nearly all actives have a fitted effect of over 55% in size
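250 cells/well; 23 nL cpd via pin tool; 48 hr, 37 C, 5% CO2; Hoechst 40 min; imager read of total nuclear intensity, ex 405/em 500-530 nm.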
A number is an active result; – = inactive; ? = inconclusive; · = not tested or not shown; [ ] = dose if it differs, or a comment. A selection: hits, their analogues and other compounds. The true share with any hit is near 9.9%. Unless noted, calls come from the whole dose curve; as a rule, active = well fitted curve in the direction sought with a large enough effect; inconclusive = small, poorly fitted or top-dose-only effect, or another doubt; inactive = no such curve, though single readings can be large; an effect the other way counts as inactive or inconclusive.

SMILES	IL-1B inflam inh	KB-3-1 tox	MCF10A rereplic	KB-V1 cytotox	SW480 rerep
CSc1ccc(C(=O)C2CCCN(S(=O)(=O)c3c(C)noc3C)C2)cc1 (centres undefined)	-51.9	–	–	?	–
Cc1cc(C)n(Cc2cc(C(=O)O)c3ccccc3n2)n1	–	–	–	–	–
COCCNC(=S)N(CCc1c(C)[nH]c2ccc(Cl)cc12)Cc1cccs1	-92	?	?	?	?
CN1CCN(c2ccccc2NC(=O)c2ccc(Br)o2)CC1	-52.5	–	–	–	–
CC(=O)N1CCN(c2ccc(Nc3ncnc4c3oc3ccccc34)cc2)CC1	-81	?	?	21µM	–[9.22 µM]
O=C(Nc1ccn(Cc2ccccc2F)n1)c1ccc(COc2ccccc2Cl)cc1	–	?	?	2.59µM	–
CCNC(=O)C1(C)CCN(C(=O)c2ccc(-c3ccccc3)cc2)C1 (centres undefined)	–	–	·	–	·
CC(C)(C)NC(=O)CSC(=Nc1ccc(F)cc1)NC#N	-96.9	–	?	–	–
COc1cc(SC)ccc1C(=O)N1CCn2c3c(c4cc(C)ccc42)CCCC31 (centres undefined)	·	–	·	–	·
CC(=O)N/C(=C/c1ccc([N+](=O)[O-])cc1)C(=O)O	–	–	–	–	–
COC(=O)/C=C/c1ccc(OC(=O)c2ccncc2)cc1	–	–	–	–	–
CCN1CCN(c2cc(C)c3cc(NC(=S)N4CCC5(CC4)OCCO5)ccc3n2)CC1	–	?	–	–	–
O=C1NCC(O)=C1C=NCCO	–	–	–	–	–
NCCNc1ccc(C(=O)N2c3ccccc3Sc3ccccc32)cc1[N+](=O)[O-]	-92	?	?	21µM	?
O=C(c1ccccc1)C1CC1c1ccccc1 (centres undefined)	–	?	·	–	·
Cc1cc2c(c(=O)o1)C(c1cccs1)C(C#N)=C(N)O2 (centres undefined)	-63.1	–	–	–	–
Cc1cccc(NC(=O)COC(=O)c2cc3ccccc3oc2=O)c1	–	–	0.65µM	–	21µM
COc1ccccc1-c1cn[nH]c1-c1ccc(OCc2ccccc2F)cc1O	-101	–	7.3µM	–	?
O=C(CCCn1c(=O)c2ccccc2n(Cc2ccccc2)c1=O)NCc1ccco1	–	?	?	?	–
Cc1nn(-c2nnc(NC3CCCCC3)nn2)c(C)c1Br	-75	–	–	–	–
CCCn1c(C)cc(C(=O)CSc2nc3nc(C)cc(C)n3n2)c1C	–	–	–	6.5µM	–
Oc1ccc(Cc2ccccc2)c2cccnc12	–	23µM	?	–	?
O=C(OCCN1C(=O)c2cccc3c(N4CCOCC4)ccc(c23)C1=O)c1ccccc1Cl	–	?	–	–	?
C=CCN(C(=O)CSc1nc2c(sc3ccccc32)c(=O)n1CCN(CC)CC)c1ccccc1	-79.8	–	?	–	?
Cc1ccc2c(c1)C(=O)C(=O)N2Cc1ccc(Br)cc1	–	–	?	?	18µM
SMILES	IL-1B inflam inh	KB-3-1 tox	MCF10A rereplic	KB-V1 cytotox	SW480 rerep
CCN(Cc1ccccc1)C(=O)CCS(=O)(=O)c1ccc2c(c1)NC(=O)CO2	–	–	–	–	–
CCCCn1cc(S(=O)(=O)c2ccccc2)c(=O)c2cc(F)c(N3CCC(C)CC3)cc21	·	–	·	–	·
CCc1cc2c(CN(C)Cc3ccccc3F)cc(=O)oc2cc1O	–	?	18.4µM	11.6µM	?
Cc1c(C(=O)Nc2nc(-c3ccccn3)cs2)oc2ccccc12	–	?	23µM	–	–
Cc1cc(N2CCN(C)CC2)nc2ccc(NC(=O)c3ccc4c(c3)OCO4)cc12	-54	7.3µM	?	–	–
CCN(C)c1ccc(/C=N\n2nnnc2N)cc1	–	5.2µM	?	2.6µM	?
Cc1cnn(CCC(=O)NNC(=S)Nc2cccc(Cl)c2)c1	–	–	–	–	6.5µM
O=C(NCCNC(=O)c1ccc(-c2ccc(Cl)c(Cl)c2)o1)c1cnccn1	-73.6	–	–	?	–
Cc1ccc(C(=O)c2oc3ccccc3c2NC(=O)c2cc(-c3cc(C)ccc3O)n[nH]2)cc1	–	?	1.64µM	?	?
O=C(Nc1ccn(Cc2ccccc2F)n1)c1ccc(COc2cc(Cl)ccc2Cl)o1	–	–	?	4.11µM	–
Cc1nc2ccccn2c1C(=O)Nc1ccc2c(c1)OCCO2	–	?	–	–	–
CCCn1c(SCC(=O)Nc2ccccc2N2CCCCC2)nc2c1c(=O)n(C)c(=O)n2C	–	–	–	?	–
COc1ccc(NC(=O)CNc2ccc(C#N)cc2)cc1	–	–	–	–	–
O=C1Nc2cc(C(=O)NCCCN3CCCC3)ccc2S/C1=C/c1ccccc1F	?	–	?	–	18.4µM
c1ccc2sc(Sc3ncnc4sccc34)nc2c1	-79	–	21µM	–	?
CC1(C)C2CCC(C2)C1(C)NC(=O)CNCC1CCCCC1 (centres undefined)	-78.2	–	–	–	–
COc1ccc(-c2ccc(/C=C3/C(=N)N4C(C)=CSC4=NC3=O)o2)c([N+](=O)[O-])c1	–	–	20.6µM	?	–
COc1ccc(Cc2noc(CN3CCN(Cc4cccc(Cl)c4)CC3)n2)cc1OC	–	–	–	?	–
C=CCn1c2ccccc2c2n[nH]c(=S)nc21	–	–	–	?	–
COc1cccc(-c2nnc(Nc3nc4c(F)cccc4s3)o2)c1	–	–	16µM	–	–
COCCNC(=O)C(C#N)c1nc2ccccc2nc1N1CCCCCC1 (centres undefined)	-71	–	?	4.1µM	–
COc1ccc(N(CC(=O)Nc2cccc(C)c2)S(=O)(=O)c2c(C)n[nH]c2C)cc1	–	–	–	?	–
CCCCN(Cc1ccccc1)C(=O)C1CCC(=O)N(CCc2ccccn2)C1 (centres undefined)	–	?	–	–	–
c1cc2c(cc1C1CCCCC1)c1c3n2CCN=C3CCC1	?	?	16µM	?	21µM
CC1=C(C(=O)OC2CCCC2)C(c2ccc(C)o2)C2=C(CC(c3cccs3)CC2=O)N1 (centres undefined)	–	–	?	21µM	?
O=C1CC(c2nc(-c3ccccc3)no2)CN1c1ccccc1 (centres undefined)	·	–	·	–	·
COc1cc(CCC(=O)Nc2ncc(C)s2)cc(OC)c1OC	–	–	–	–	–
Cn1cc([C@@H]2C[C@H]3CN(Cc4cccc(Cl)c4)C(=O)[C@]34CCCN24)c(-c2ccccc2)n1	-80	–	?	–	–
CC(O)CNCCOc1ccccc1OCc1ccccc1 (centres undefined)	–	–	–	–	–
Cc1cccc(N2CCN(C(=O)CCC(=O)N3CCOc4ccc(Cl)cc43)CC2C)c1 (centres undefined)	?	?	–	–	–

High-throughput results (PubChem)
